From PubChem BioAssay
Calls of active or inactive are those of the source.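 Rule for the calls, unless noted: active = fluorescence slope after compound addition differing from the mean of all screened samples at 99.7% confidence, in either direction; inactive = the rest.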

Experiments:
[1] = inhibitors of TNFa-induced NFkB p65 translocation, primary screen, imaging, HUVEC, MLSMR starter and 10KST1 sets (AID 438;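 active = inhibition above 20% together with a positive visual image hit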;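 note: compound added about 3h40 before a 20 min TNFalpha stimulation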;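 for inhibition: signal is the nuclear over cytoplasmic p65 intensity ratio per well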); settings: HUVEC TNFa-induced p65 nuclear translocation; cell count: measured here: nuclei count (cytotoxicity indicator), at 2.08 µM; inhibition: at 2 µM, stronger effect = higher value, 0% TNFa-plus-vehicle, 100% no-TNFa wells
[2] = reduction of polyQ htt aggregates in cells – imaging, exon1htt(103Q)mCFP cells, high-content imaging, primary screen (AID 483;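 active = visual image review flags a hit and inhibition of aggregation exceeds 20%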;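 note: compound exposure lasted 3 days before fixation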;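 for nuclei count: percent of the per-plate median nuclei count of sample wells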); settings: exon1htt(103Q)mCFP cell line, aggregate imaging, at 2 µM; inhibition of aggregation: stronger effect = higher value; nuclei count: measured here: cell count, toxicity
[3] = endothelial E-selectin expression blockers – imaging, HUVEC, immunofluorescence, MLSMR starter and 10KST1 sets, primary screen (AID 487;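 active = visually confirmed hit in the image check and inhibition above 20%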;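 for inhibition: signal is fraction of cell area covered by stained E-selectin grains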;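 for nuclei count: 100% = median nuclei count of all wells on the same plate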); settings: HUVEC TNFalpha-induced E-selectin immunofluorescence imaging, at 2 µM; inhibition: stronger effect = higher value; nuclei count: measured here: cell number, toxicity
[4] = biological target: Voltage-gated potassium channel subunit beta-2 (Rattus norvegicus) (UniProt P62483); assay: inhibitors of rat Kvbeta2 reductase activity – biochemical, NADPH fluorescence, primary screen (AID 622;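 active = fluorescence slope higher than the sample average by over 3 SD, cut at about -0.22 in these data, passing the limit was not always enough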;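 note: slope of raw intensity against log time taken from 70 to 1610 s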); settings: recombinant KvBeta, 4-cyanobenzaldehyde reduction, at 10 µM, stronger effect = higher value
[5] = biological target: Voltage-gated potassium channel subunit beta-2 (Rattus norvegicus) (UniProt P62483); assay: enhancers of rat Kvbeta2 NADPH turnover – biochemical, NADPH fluorescence, primary screen (AID 623;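 active = NADPH fluorescence slope more negative than the mean of all samples by about 3 SD, 99.7% confidence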;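 note: fluorescence intensity change per second fitted from 20 to 320 s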); settings: Recombinant KvBeta, NADPH fluorescence decrease slope, 10 min; at 10 µM; stronger effect = lower value
[6] = biological target: Alpha-2C adrenergic receptor (Homo sapiens) (UniProt P18825); assay: compounds altering alpha2C-coupled GIRK flux – cell-based, HEK293 alpha2C/GIRK1/2, thallium flux, primary screen (AID 624); settings: thallium flux BTC fluorescence, at 10 µM, actives lie on both sides;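 note: slope of fluorescence ratio to pre-addition baseline per second over 15 to 24 s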
[7] = blockers of RIG-like receptor reporter activation – cell-based, Sendai virus stimulus, luciferase, 10K MLSCN set, TLR/RLR signaling modifier project, primary screen (AID 602276;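 active = inhibition at or above 50% at 10 µM; inactive = inhibition below 50%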;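 note: firefly luciferase from ISG56 promoter only with Renilla not read in this screen; 0% = Sendai virus plus DMSO and 100% = medium plus DMSO without virus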); settings: HEK293 RL24 IRF3 luciferase reporter, at 10 µM, stronger effect = higher value
[8] = TLR3 IRF3 reporter activation blockers – cell-based, poly I:C stimulus, luciferase, 10K MLSCN set, primary screen (AID 602277;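 active = inhibition of the reporter signal at or above 50%; inactive = inhibition below 50%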); settings: HEK293-TLR3 RL24 IRF3 luciferase reporter, at 10 µM, stronger effect = higher value

Sequence of Alpha-2C adrenergic receptor (Homo sapiens) (P18825 whole entry, looked up): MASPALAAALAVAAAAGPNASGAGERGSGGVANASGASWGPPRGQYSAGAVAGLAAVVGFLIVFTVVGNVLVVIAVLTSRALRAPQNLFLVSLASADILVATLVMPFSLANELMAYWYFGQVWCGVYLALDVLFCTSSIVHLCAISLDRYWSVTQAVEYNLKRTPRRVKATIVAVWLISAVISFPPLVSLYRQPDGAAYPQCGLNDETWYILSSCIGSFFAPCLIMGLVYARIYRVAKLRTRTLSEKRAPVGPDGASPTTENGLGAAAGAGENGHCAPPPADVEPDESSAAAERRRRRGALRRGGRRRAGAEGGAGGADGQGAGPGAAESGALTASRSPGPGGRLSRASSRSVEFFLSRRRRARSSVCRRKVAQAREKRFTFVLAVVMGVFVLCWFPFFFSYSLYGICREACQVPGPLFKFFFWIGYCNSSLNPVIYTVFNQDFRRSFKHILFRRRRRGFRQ
Sequence of Voltage-gated potassium channel subunit beta-2 (Rattus norvegicus) (P62483 whole entry, looked up): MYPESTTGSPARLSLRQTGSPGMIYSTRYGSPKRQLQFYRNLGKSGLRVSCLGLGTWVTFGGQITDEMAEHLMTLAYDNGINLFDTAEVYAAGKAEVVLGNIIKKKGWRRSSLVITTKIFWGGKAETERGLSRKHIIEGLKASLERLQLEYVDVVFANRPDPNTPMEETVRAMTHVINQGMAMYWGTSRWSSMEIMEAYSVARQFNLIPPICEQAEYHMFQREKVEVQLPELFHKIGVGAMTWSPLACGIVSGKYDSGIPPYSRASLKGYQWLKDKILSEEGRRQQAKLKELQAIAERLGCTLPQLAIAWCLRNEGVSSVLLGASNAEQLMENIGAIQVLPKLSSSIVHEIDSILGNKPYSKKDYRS

SMILES	cell count [1]	inhibition [1]	inhibition of aggregation [2]	nuclei count [2]	inhibition [3]	nuclei count [3]	fluorescence slope [4]	NADPH fluorescence slope [5]	slope [6]	inhibition [7]	inhibition [8]
Cc1cc(C)n2nc(SCc3nc4ccccc4[nH]3)nc2n1	789	-6.3% (inactive)	-29.8% (inactive)	103%	-21.3% (inactive)	117%	-0.568 (inactive)	8.8e-06 (inactive)	0.00609 (inactive)	-26.2% (inactive)	-34.6% (inactive)
CC(C)CC(=O)N1CCN(S(=O)(=O)c2ccc(F)cc2)CC1	662	7.7% (inactive)	-7.6% (inactive)	105%	34.7% (inactive)	86.5%	-0.401 (inactive)	2e-05 (inactive)	0.00623 (inactive)	-4.5% (inactive)	-11.7% (inactive)
CC(C)c1ccc(CNc2ccc(N3CCOCC3)cc2)cc1	700	-11.3% (inactive)	-26.2% (inactive)	117%	-54.6% (inactive)	119%	-0.316 (inactive)	-4.8e-05 (inactive)	0.00466 (inactive)	-21.7% (inactive)	-43.5% (inactive)
COCCOC(=O)c1cc(C(=O)c2cc(F)ccc2O)coc1=N	473	-11.2% (inactive)	8.5% (inactive)	107%	-92.3% (inactive)	115%	-0.597 (inactive)	-1.1e-05 (inactive)	0.00549 (inactive)	6.76% (inactive)	11% (inactive)
Cc1cccc(OCc2nc(C#N)c(NCCN(C)C)o2)c1	628	-2.9% (inactive)	-1.8% (inactive)	102%	-27.6% (inactive)	105%	-0.514 (inactive)	-3.5e-05 (inactive)	0.00503 (inactive)	9.05% (inactive)	28.8% (inactive)
CCCS(=O)(=O)C(=C1Nc2ccccc2N1)S(=O)(=O)CCC	543	-7% (inactive)	-18.7% (inactive)	119%	0.5% (inactive)	75.9%	-0.63 (inactive)	-4.3e-05 (inactive)	0.00495 (inactive)	12.1% (inactive)	15.8% (inactive)
COc1ccc(OC)c2[nH]c(=O)c(CCNC(=O)CC(C)C)cc12	325	-12.8% (inactive)	2% (inactive)	91.9%	62.7% (active)	89.8%	-0.508 (inactive)	-4.7e-05 (inactive)	0.00505 (inactive)	-1.86% (inactive)	2.61% (inactive)
CCOc1ccccc1C(=O)NCC(=O)OCC(=O)N1C(C)CCCC1C (stereo not drawn)	683	-3.4% (inactive)	-9.7% (inactive)	103%	26.6% (inactive)	112%	-0.615 (inactive)	3e-05 (inactive)	0.00593 (inactive)	11.2% (inactive)	17.1% (inactive)
